# From PubChem BioAssay (EPA / NIEHS)
# Results filed as inconclusive are left out. Calls of active or inactive are those of the source. The calls were made as follows, unless noted: active = hit-call score of the fitted dose curve at least 0.9, where 1 is the maximum; inactive = score below 0.9.
# Columns and labels:
# [1] = CCTE_Shafer_MEA_acute_network_burst_percentage: CCTE's Neural Acute Assay for Percentage of Network Bursts, Shafer Lab (AID 2284022);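 also: curves fitted for loss so actives lower network burst percentage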
# Summary of the method: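 Readout is the fraction of spikes falling in network bursts, expressed as per-well percent change from a 40-min pre-exposure baseline. Primary rat cortical neurons on MEA were exposed to 0.03-40 uM compound on DIV 13 or 15 and recorded for 40 min at 37 C.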
# [2] = CCTE_Shafer_MEA_acute_cross_correlation_area: CCTE's Neural Acute Assay for Area of Cross Correlation, Shafer Lab (AID 2284024);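 also: rat primary cortical neuron networks on 48-well MEA at DIV 13 or 15 with 40 min exposure; area under pooled inter-electrode spike cross-correlation near zero lag as percent change from own baseline; curves fitted for loss of cross-correlation area so actives lower synchrony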
# Summary of the method: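 Plates equilibrated 20 min at 37 C, then 40 min baseline was recorded, compound was added (0.03-40 uM), and a further 40 min was recorded. Wells needed ≥10 active electrodes (≥5 spikes/min) on exposure day.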
# [3] = CCTE_Shafer_MEA_acute_cross_correlation_HWHM: CCTE's Neural Acute Assay for Cross Correlation at Half Width at Half Maximum, Shafer Lab (AID 2284026);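 also: percent change per well from pre-dose baseline in spike cross-correlogram half width; hits are a decrease in cross-correlogram half width relative to DMSO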;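 as to outcome: spontaneous network firing of rat primary cortical neurons on multiwell microelectrode arrays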
# Summary of the method: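 Rat cortical neuron cultures on microelectrode arrays were equilibrated 20 min at 37 C, recorded 40 min at baseline, then 40 min after compound addition (0.03-40 uM, ≥3 wells). Spikes were detected at 8x rms noise after 300-5000 Hz band-pass filtering.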
# [4] = CCTE_Shafer_MEA_acute_synchrony_index: CCTE's Neural Acute Assay for Synchrony, Shafer Lab (AID 2284027);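 also: network synchrony index of spontaneous spiking in primary rat cortical neurons on MEAs; fitted for loss of signal so actives lower synchrony relative to DMSO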
# Summary of the method: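 Spontaneous firing of mature rat cortical networks is captured extracellularly on microelectrode arrays at 37 C, with wells needing ≥10 active electrodes. Each compound (0.03-40 uM) is judged by the change in synchrony index from baseline over 40 min.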
# [5] = molecular target: Estrogen receptor (Homo sapiens) (UniProt P03372); assay: CCTE_Deisenroth_AIME_384WELL_LUC_Active: CCTE's 384-well Estrogen Receptor Transactivation Assay with AIME metabolic competence (ERTA luciferase; metabolism positive), Deisenroth Lab (AID 2284030; active = hit-call score of the fitted dose curve at least 0.9, where 1 is the maximum)
# Summary of the method: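 AIME metabolism-positive mode: chemicals 0.002 - 200 uM, 2 h with alginate-bound PB/BNF-induced rat S9 → medium to VM7Luc4E2 ERTA, 24 h → luciferase. Positive fit vs 17beta-estradiol; n=4 typical.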
# [6] = CCTE_Deisenroth_AIME_96WELL_CTox_Active: Cytotoxicity Assessment (CTOX) in CCTE's 96-well Estrogen Receptor Transactivation Assay with AIME metabolic competence (metabolism positive), Deisenroth Lab (AID 2284028; active = hit-call score of the fitted dose curve at least 0.9, where 1 is the maximum)
# Summary of the method: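 Chemicals (0.002–200 uM) were first incubated 2 h with alginate-immobilized phenobarbital/beta-naphthoflavone-induced male rat liver S9; conditioned medium then went onto VM7Luc4E2 cells for 24 h, with viability read by protease-substrate fluorescence, fitted bidirectionally.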
# [7] = molecular target: Estrogen receptor (Homo sapiens) (UniProt P03372); assay: CCTE_Deisenroth_AIME_96WELL_LUC_Active: CCTE's 96-well Estrogen Receptor Transactivation Assay with AIME metabolic competence (ERTA luciferase; metabolism positive), Deisenroth Lab (AID 2284023; active = hit-call score of the fitted dose curve at least 0.9, where 1 is the maximum)
# Summary of the method: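 Chemicals pre-incubated 2 h with alginate-immobilized phenobarbital/beta-naphthoflavone-induced male Sprague Dawley rat liver S9, then medium transferred to VM7Luc4E2 cells for 24 h luciferase read-out. 10-point series 0.002 - 200 uM; fitted relative to 17beta-estradiol.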
# [8] = molecular target: Estrogen receptor (Homo sapiens) (UniProt P03372); assay: CCTE_Deisenroth_AIME_96WELL_LUC_Inactive: CCTE's 96-well Estrogen Receptor Transactivation Assay without AIME metabolic competence (ERTA luciferase; metabolism negative), Deisenroth Lab (AID 2284025; active = hit-call score of the fitted dose curve at least 0.9, where 1 is the maximum)
# Summary of the method: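 VM7Luc4E2 breast cells, luciferase read 24 h after dosing with medium pre-incubated 2 h on alginate-water lids (metabolism negative). 10-point series 0.002–200 uM, single technical replicate, n≥4; fit relative to 17beta-estradiol.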
# [9] = CCTE_Shafer_MEA_dev_firing_rate_mean: CCTE's Neural Network Formation Assay for Mean Firing Rate, Shafer Lab (AID 2284031);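 also: AUC of well mean spike rate recorded on DIV 5 7 9 and 12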;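 as to AC50: curve fitted for loss of firing so AC50 reflects decreased mean firing rate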
# Summary of the method: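 Developing rat cortical networks on MEA plates undergo 12-day compound exposure. Firing frequency, averaged across active electrodes, is integrated as area under the curve over four recording days, referenced to DMSO.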
# [10] = CCTE_Shafer_MEA_dev_per_burst_spike_percent: CCTE's Neural Network Formation Assay for Percent of Spikes in a Burst, Shafer Lab (AID 2284032);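 as to AC50: fitted as a decrease in burst spike percentage below DMSO baseline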
# Summary of the method: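 Rat primary cortical neurons on 16-electrode MEA wells, dosed from plating day 0 for 12 days with renewal on DIV 5 and 9; spikes-in-bursts percentage averaged over bursting electrodes, collapsed as AUC across days 5, 7, 9, 12; loss direction versus DMSO.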
# Estrogen receptor (Homo sapiens), sequence (P03372 whole entry, looked up): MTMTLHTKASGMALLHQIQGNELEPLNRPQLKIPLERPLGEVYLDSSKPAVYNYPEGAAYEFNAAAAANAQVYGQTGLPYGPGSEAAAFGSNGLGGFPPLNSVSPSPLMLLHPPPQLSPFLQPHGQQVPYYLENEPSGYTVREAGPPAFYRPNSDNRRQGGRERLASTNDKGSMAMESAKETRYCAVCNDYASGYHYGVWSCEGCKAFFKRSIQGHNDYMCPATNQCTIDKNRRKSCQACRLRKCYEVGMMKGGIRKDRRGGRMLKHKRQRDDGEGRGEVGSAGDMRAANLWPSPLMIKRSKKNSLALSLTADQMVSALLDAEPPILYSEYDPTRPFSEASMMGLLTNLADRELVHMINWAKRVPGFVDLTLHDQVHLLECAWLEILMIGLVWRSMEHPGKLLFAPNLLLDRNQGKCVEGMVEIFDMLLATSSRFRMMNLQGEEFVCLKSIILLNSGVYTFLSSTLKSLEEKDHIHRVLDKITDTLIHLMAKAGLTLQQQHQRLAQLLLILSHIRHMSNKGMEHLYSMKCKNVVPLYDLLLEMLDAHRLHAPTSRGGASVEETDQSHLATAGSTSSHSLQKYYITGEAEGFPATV
structure (smiles),measurement,setting,value
CCCCOC(=O)c1ccc(O)cc1,outcome,[1],inactive
same,outcome,[2],inactive
same,outcome,[3],inactive
same,outcome,[4],inactive
CCCCCCCCCCCCO,AC50,[1],25.8 µM (active)
same,outcome,[2],inactive
same,AC50,[3],28.8 µM (active)
same,AC50,[4],27.6 µM (active)
OC12N=C(c3ccccc3)SC1Cc1cc(Cl)ccc12 (stereo unspecified),outcome,[1],inactive
same,outcome,[2],inactive
same,AC50,[3],31.3 µM (active)
same,AC50,[4],31.8 µM (active)
same,outcome,[5],inactive
CC(=O)N1CCN(c2ccc(OC[C@H]3CO[C@](Cn4ccnc4)(c4ccc(Cl)cc4Cl)O3)cc2)CC1,outcome,[1],inactive
same,outcome,[2],inactive
same,AC50,[3],33.1 µM (active)
same,outcome,[4],inactive
O=c1c(-c2ccc(O)cc2)coc2cc(O)cc(O)c12,outcome,[6],inactive
O=c1ccc2ccccc2o1,outcome,[7],inactive
same,outcome,[8],inactive
CO[C@H]1/C=C/O[C@@]2(C)Oc3c(C)c(O)c4c(O)c(c(/C=N/N5CCN(C)CC5)c(O)c4c3C2=O)NC(=O)/C(C)=C\C=C\[C@H](C)[C@H](O)[C@@H](C)[C@@H](O)[C@@H](C)[C@H](OC(C)=O)[C@@H]1C,outcome,[1],inactive
same,outcome,[2],inactive
same,outcome,[4],inactive
CCCCCCCCCCCO,outcome,[5],inactive
Oc1ccccc1,outcome,[9],inactive
same,outcome,[10],inactive
CCCCCCCCN(C)CCCCCCCC,outcome,[5],inactive
OCCO,AC50,[5],28.2 µM (active)
O=C(Nc1ccc(Cl)cc1)Nc1ccc(Cl)c(Cl)c1,outcome,[5],inactive
c1ccc2ccccc2c1,outcome,[7],inactive
same,outcome,[8],inactive
same,outcome,[5],inactive
same,outcome,[9],inactive
same,outcome,[10],inactive
CC(C)(c1cc(Br)c(O)c(Br)c1)c1cc(Br)c(O)c(Br)c1,outcome,[1],inactive
same,outcome,[2],inactive
same,outcome,[3],inactive
same,outcome,[4],inactive
same,outcome,[9],inactive
same,outcome,[10],inactive
COCC(C)OCC(C)OCC(C)O (stereo unspecified),outcome,[5],inactive
COc1cccc([C@H](O)C2CCN(CCc3ccc(F)cc3)CC2)c1OC,outcome,[1],inactive
same,outcome,[2],inactive
same,AC50,[3],10.2 µM (active)
same,outcome,[4],inactive
same,outcome,[5],inactive
O=C(O)Cn1c(=O)n(Cc2ccc(Br)cc2F)c(=O)c2ccc(Cl)cc21,outcome,[5],inactive
CCCCCCCCOC(=O)c1cc(O)c(O)c(O)c1,AC50,[1],9.35 µM (active)
same,AC50,[3],8.04 µM (active)
same,AC50,[4],8.07 µM (active)
Cc1ccc(C(C)C)cc1,outcome,[5],inactive
CN1C(=O)CC[C@H]1c1cccnc1,outcome,[1],inactive
same,outcome,[2],inactive
same,outcome,[3],inactive
same,outcome,[4],inactive
same,outcome,[9],inactive
same,outcome,[10],inactive
CC/C(=C(/CC)c1ccc(O)cc1)c1ccc(O)cc1,AC50,[1],10.5 µM (active)
same,outcome,[2],inactive
same,AC50,[3],20 µM (active)
same,AC50,[4],10.2 µM (active)
same,AC50,[9],3.24 µM (active)
same,AC50,[10],15 µM (active)
CCCOC(=O)c1cc(O)c(O)c(O)c1,AC50,[5],35.9 µM (active)
Clc1ccccc1C(c1ccccc1)(c1ccccc1)n1ccnc1,AC50,[1],5 µM (active)
same,outcome,[2],inactive
same,AC50,[3],9.09 µM (active)
same,AC50,[4],6.8 µM (active)
same,outcome,[9],inactive
same,outcome,[10],inactive
Cc1oc2c(NC(=O)c3c(Cl)cccc3Cl)cccc2c1C(C)(C)O,outcome,[5],inactive
O=C1O[C@H]([C@@H](O)CO)C(O)=C1O,outcome,[1],inactive
same,outcome,[2],inactive
same,outcome,[3],inactive
same,outcome,[4],inactive
same,outcome,[9],inactive
same,outcome,[10],inactive
CC[C@H](NC(=O)c1cc(F)ccc1NS(=O)(=O)c1cccc2cccnc12)c1ccccc1,outcome,[5],inactive
CN(C)c1ccc(C(=C2C=CC(=[N+](C)C)C=C2)c2ccc(N(C)C)cc2)cc1,AC50,[1],2.27 µM (active)
same,AC50,[3],2.13 µM (active)
same,AC50,[4],1.42 µM (active)
